Screen size: about 2,100 compounds; about 1,100 (52%) were called active. Not shown: some 29% with an inconclusive outcome. The call rests on the fitted dose curve; in most records, active means well fitted inhibition curve with a large enough effect; inconclusive means small, poorly fitted or top-dose-only effect; inactive means no such curve, though single readings can be large or run the other way. So high a share suggests a set chosen from earlier hits. Some of the results follow.
Molecular target: DNA dC->dU-editing enzyme APOBEC-3F (Homo sapiens) (UniProt Q8IUX4)
Experiment: qHTS for inhibitors of Vif-A3F interactions: Cherry picks counterscreen; further: nearly all actives have a fitted effect of over 65% in size
Conditions: HeLa A3F-eYFP/Vif cells, eYFP fluorescence, 24 h; series mostly up to 46.1 µM; activity, negative = inhibitor: at the top concentration
Outline: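 Rescue of Vif-driven A3F-eYFP degradation read as cellular eYFP fluorescence after 24 h compound exposure (several concentrations) in stable HeLa cells; MG132 (2 mM stock) as positive control.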
On the % scale 0 is the no-effect control and ±100 the full control effect; potency means the concentration at half of the fitted maximal effect.

Chain of DNA dC->dU-editing enzyme APOBEC-3F (Homo sapiens) (Q8IUX4 whole entry, looked up): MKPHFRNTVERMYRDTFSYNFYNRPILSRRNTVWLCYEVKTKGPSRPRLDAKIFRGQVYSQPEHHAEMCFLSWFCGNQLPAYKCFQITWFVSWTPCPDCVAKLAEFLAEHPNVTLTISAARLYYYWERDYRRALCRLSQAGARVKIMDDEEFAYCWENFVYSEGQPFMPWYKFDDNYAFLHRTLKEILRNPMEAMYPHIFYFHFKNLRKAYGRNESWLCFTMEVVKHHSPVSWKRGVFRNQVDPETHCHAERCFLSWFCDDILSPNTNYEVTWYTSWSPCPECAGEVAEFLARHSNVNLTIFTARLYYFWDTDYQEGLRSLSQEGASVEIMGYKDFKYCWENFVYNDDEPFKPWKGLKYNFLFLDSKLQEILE

Structure (SMILES) | activity, negative = inhibitor | Potency
CCSC1=N/C(=C\C=C2/Oc3ccccc3N2CC)C(=O)S1 | – | 14.6 µM (active)
COc1ccc2nc3sc(C(=O)Nc4cc(Cl)c(OC)cc4OC)cc3cc2c1 | – | 4.11 µM (active)
CCN(C)c1ccc(/C=C/c2ccnc3ccccc23)cc1 | – | 23.1 µM (active)
COc1cc(C=C2C(=O)c3ccccc3C2=O)cc(OC)c1OC | -9.75% (inactive) | –
Cc1ccc2c(c1)sc(-c1ccc(N(C)C)cc1)[n+]2C | – | 14.6 µM (active)
CCOC(=O)c1ccc(NC(=S)Nc2cccc(C)n2)cc1 | -17.8% (inactive) | –
COc1ccc(-c2cc(NC=O)c3ncc(-c4ccc(OC)c(OC)c4)n3c2)cc1OC | – | 4.44 µM (active)
CC[n+]1ccc(/C=C/c2c[nH]c3ccccc23)cc1 | – | 1.84 µM (active)
COc1cc(CCC(=O)Nc2nnc(C)s2)cc(OC)c1OC | – | 4.44 µM (active)
Cc1ccc(NC(=O)c2ccc([N+](=O)[O-])s2)cc1S(=O)(=O)N1CCOCC1 | -22.5% [at 36.9 µM] (inactive) | –
COc1ccc(CN(C(C)=O)c2cccc(C)c2C)cc1 | – | 15.8 µM (active)
Cc1nc2cc(NC(=O)CSc3nc4c(C)cccc4cc3C#N)ccc2s1 | – | 13 µM (active)
Cc1ccc(Cn2nnc3c(=O)n(CC(=O)NCc4ccccc4)cnc32)cc1 | – | 14 µM (active)
COc1ccc(NC(=O)c2sc3nc(-c4cccnc4)ccc3c2N)cc1OC | – | 5.8 µM (active)
COc1cc(/C=C2\SC(=Nc3cccnc3)NC2=O)cc(OC)c1OC | -8.69% (inactive) | –
CC(NC(=O)c1ccc(Nc2nc3ccccc3n3nnnc23)cc1)c1ccccc1 (stereo not drawn) | – | 18.4 µM (active)
CC1CCN(c2ccc3c(c2)S(=O)(=O)c2cccc(C(=O)NCc4cccc(F)c4)c2C3=O)CC1 | – | 14 µM (active)
O=C(COc1ccc(C(=O)c2ccccc2)cc1)NCc1ccc(F)cc1 | – | 1.98 µM (active)
N#CC(C#N)=C1C=C2C=C(N3CCOCC3)CCC2CC1 (stereo not drawn) | 24.4% (inactive) | –
Cc1ccc(Cn2c(SCc3ccc(C(=O)NC4CCCC4)cc3)nc3ccncc32)cc1 | -1.67% (inactive) | –
N#C/C(=C\c1ccc(Cl)cc1)c1nc2ncccc2[nH]1 | – | 15.8 µM (active)
O=C1c2cccc3c([N+](=O)[O-])c(O)cc(c23)C(=O)N1Nc1ccccc1 | – | 23.1 µM (active)
CCCC1=[N+](CC(=O)c2ccc(Br)cc2)CCn2cccc21 | -9.63% (inactive) | –
O=C1S/C(=C\c2ccc(N3CCOCC3)o2)C(=O)N1c1ccccc1 | – | 3.53 µM (active)

Structure (SMILES) | activity, negative = inhibitor | Potency
Cn1c(=O)[nH]c(=O)c2c1nc(Br)n2Cc1cccc(Br)c1 | – | 9.94 µM (active)
c1ccc(Nc2nc(-c3ccccn3)cs2)cc1 | -11.1% (inactive) | –
Fc1ccccc1Nc1nc2ccccc2n2nnnc12 | – | 14.6 µM (active)
Cc1cc2nc3c(=O)n(CCc4ccccc4)c(=O)[nH]c3nc2cc1N | – | 5.17 µM (active)
COc1ccc2c(C)cc(SCC(=O)N(C)C3CCS(=O)(=O)C3)nc2c1 (stereo not drawn) | -25.5% (inactive) | –
Cc1cc(=O)oc2cc(OCC(=O)N3c4ccccc4CC3C)ccc12 (stereo not drawn) | – | 3.53 µM (active)
O=C(Nc1ccc(Oc2ccc(NC(=O)Nc3ccccc3Cl)cc2)cc1)Nc1ccccc1Cl | – | 18.4 µM (active)
CC(=O)n1c2ccccc2c2nc3ccccc3nc21 | – | 5.8 µM (active)
CCn1c(SCC(=O)c2c[nH]c3ccccc23)nnc1-c1cccs1 | – | 18.4 µM (active)
COC(=O)c1c(-c2cccnc2)csc1NC(=O)c1ccc2c(c1)OCO2 | -20.7% (inactive) | –
CC(C)(C)c1ccc(C(=O)C[n+]2cccc3cc(Cl)ccc32)cc1 | – | 18.4 µM (active)
CCOC(=O)c1ccc(NC(=O)CSc2nc(-c3ccc(OC)cc3)cc(C(F)(F)F)c2C#N)cc1 | – | 23.1 µM (active)
O=C(O)c1ccc(NS(=O)(=O)c2cccc(C(=O)Nc3ccccc3[N+](=O)[O-])c2)cc1 | -7.28% [at 36.9 µM] (inactive) | –
COc1ccc(-c2cc(NC(C)=O)c3ncc(-c4cc(OC)c(OC)c(OC)c4)n3c2)cn1 | – | 7.04 µM (active)
Cc1sc(-c2cc3c([nH]c2=O)CC(c2ccccc2)CC3=O)nc1-c1ccc(Cl)cc1 (stereo not drawn) | – | 8.2 µM (active)
CN(C)c1ccc(/C=C/C(=O)c2ccc(O)cc2)cc1 | – | 4.61 µM (active)
O=C(c1cc(-c2ccncc2)nc2ccccc12)N1CCN(c2ccccn2)CC1 | – | 6.27 µM (active)
Cc1c(/C=N\NC(=O)c2cc3ccccc3o2)c2ccccc2n1C | – | 5.59 µM (active)
CCN(CC)c1ccc(/C=N/N=C(N)N)c(O)c1 | – | 4.44 µM (active)
CN(C)c1ccc(/C=C/c2ccnc3c(Cl)ccc(Cl)c23)cc1 | – | 5.17 µM (active)
Cc1ccc2nc(/C(C#N)=C/c3ccc(-c4ccccc4C(=O)O)o3)[nH]c2c1 | – | 4.61 µM (active)
CCOc1ccccc1C(=O)Nc1c(C(=O)Nc2ccc(F)cc2)oc2ccccc12 | – | 0.92 µM (active)
COc1ccc2c(c1)N(C)/C(=C/c1cccc[n+]1C)S2 | – | 14 µM (active)
COc1ccc2oc(-c3ccccc3[N+](=O)[O-])cc(=O)c2c1 | – | 6.27 µM (active)

— PubChem BioAssay AID651815 (National Center for Advancing Translational Sciences (NCATS), 2012)
